# According to PubChem BioAssay (NCATS):
# Records with an inconclusive call do not appear. Entries that show only a call come without a potency. Active and inactive are the calls of the source. Calls follow the shape of the dose curve; as a rule, active = well fitted curve in the direction sought with a large enough effect; inconclusive = small, poorly fitted or top-dose-only effect, or another doubt; inactive = no such curve, though single readings can be large; an effect the other way counts as inactive or inconclusive.
# How the values were obtained:
# [1] = Cytotoxicity qHTS for assessment of Hepg2 cells membrane integrity screened against the NCATS CANVASS Library (AID 1347387)
# How it was run: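 Cells were seeded at 2000 per well and left overnight to attach. Compounds were pin-transferred to give 0.59 nM - 46 uM in an 11-point series and incubated 5 hr at 37C. CytoTox-ONE reagent was added and, after 10 min at room temperature, fluorescence (ex 560, em 590 nm) was read.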
# [2] = qHTS for Activators of p53 Stress Response Pathway screened against the NCATS CANVASS Library (AID 1347388)
# How it was run: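 Beta-lactamase reporter driven by p53 response elements in HCT-116 cells, read as the 460 nm/530 nm emission ratio after CCF4 loading, following 16 h of exposure to an 11-point series. Cell viability was measured in the same wells by CellTiter-Glo luminescence.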
# [3] = qHTS assay for small molecule disruptors of mitochondrial membrane potential screened against the NCATS CANVASS Library (AID 1347389); also: series mostly up to about 46 µM; nearly all actives have a fitted effect of over 60% in size
# How it was run: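 Mitochondrial depolarization in HepG2 cells is scored as a falling aggregate-to-monomer fluorescence ratio after 1 hr compound exposure and 30 min staining with Mito-MPS dye at 37C, each compound tested as an 11-point titration.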
# [4] = Secretion counterscreen for inhibitors of the SERCaMP assay screened against the NCATS CANVASS Library (AID 1347390);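 also: light from luciferase secreted into medium read as a measure of general secretion; series mostly up to about 77 µM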
# How it was run: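 SH-SY5Y-GLuc STOP cells; 4 h attach; cpds 0.001 - 77 uM (qHTS, 11 pts), 20 h 37C/5% CO2; coelenterazine in glow buffer; luminescence, 5 s exposure.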
# [5] = qHTS for activators of Nrf2/ARE signaling pathway screened against the NCATS CANVASS Library (AID 1347391); also: nearly all actives have a fitted effect of over 60% in size
# How it was run: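 Beta-lactamase reporter signal, read as 460 and 530 nm emission under 405 nm excitation after 2 h CCF4 loading, reflected ARE activation in HepG2 cells treated 16 h with an 11-point series.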
# [6] = qHTS for activators of dead-cell proteases activity screened against the NCATS CANVASS Library (AID 1347392);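 also: luminescence from protease leaking out of membrane-damaged cells cleaving impermeant substrate; rising signal means more cytotoxicity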
# How it was run: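 Luminescent dead-cell protease readout (AAF-aminoluciferin, 15 min, room temperature) after 5 h compound treatment of HepG2 cells (2000/well, pre-attached 18 h). Eleven concentrations.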
# [7] = qHTS for inhibitors of ER calcium dysfunction: SERCaMP assay screened against the NCATS CANVASS Library (AID 1347393); also: nearly all actives have a fitted effect of over 40% in size; also: potency is read from the fitted curve at half-maximal effect
# How it was run: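 Thapsigargin-induced ER calcium depletion drives GLuc-SERCaMP secretion from SH-SY5Y cells; compounds given 16 h beforehand were scored by lowered coelenterazine luminescence after 4 h challenge.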
# [8] = Vero-766 cells viability qHTS against the NCATS CANVASS Library: Counterscreen for Zika virus inhibition assay (AID 1347394); also: series mostly up to about 46 µM; nearly all actives have a fitted effect of over 60% in size
# How it was run: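 Vero 766, no virus; 1000 cells/well; o/n attach; cpd 11-pt; 72 h, 37C, 5% CO2; CTG luminescence; cell-free media wells = 100% inhibition.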
# [9] = qHTS for inhibitors of Wild type Zika virus screened against the NCATS CANVASS Library (AID 1347396);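 also: ATP luminescence of surviving cells so rescue from viral cell killing; series mostly up to about 46 µM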
# How it was run: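 Vero 766 cells, 1000/well, o/n attach; cpds pin-transferred (11-pt qHTS); WT Zika added; 72 h, 37C, 5% CO2; CellTiter Glo lumi. Uninfected + vehicle = 100% inhibition.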
# [10] = Viability qHTS for inhibitors of the SERCaMP assay screened against the NCATS CANVASS Library (AID 1347400); also: series mostly up to about 92 µM; nearly all actives have a fitted effect of over 70% in size
# How it was run: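 Seed SH-SY5Y-GLuc SERCaMP MJH297 cells at 1000 per well, incubate 4 h, add compounds across an 11-point range, incubate 48 h at 37C, then add CellTiter-Glo and read luminescence.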
Structure (SMILES),outcome [1],outcome [2],outcome [3],outcome [4],outcome [5],outcome [6],Potency [7],outcome [8],outcome [9],outcome [10]
COC(=O)[C@@H]1[C@H]2C[C@H]3c4[nH]c5ccccc5c4CCN3C[C@@H]2CC[C@@H]1O,inactive,inactive,inactive,inactive,inactive,inactive,30.5 µM (active),inactive,inactive,inactive
O=C(O)C(O)Cc1ccc(O)c(O)c1 (centres undefined),inactive,inactive,inactive,inactive,inactive,inactive,,inactive,inactive,inactive
O=c1cc(-c2ccccc2)oc2cc(O)c(O)c(O)c12,inactive,inactive,inactive,inactive,inactive,inactive,inactive,inactive,inactive,inactive
